We go through 7 molecules from PubChem BioAssay (Tox21).

Assay [1] in a line: qHTS assay for small molecules that induce genotoxicity in human embryonic kidney cells expressing luciferase-tagged ATAD5 (AID 651632). Note: nearly all actives have a fitted effect of over 15% in size. In outline:
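Quantitative HTS in HEK293T expressing luciferase-tagged ATAD5, whose levels rise upon DNA damage. Exposure ran 16 hr at 37C and 5% CO2, with luminescence read 30 min after Amplite addition at room temperature.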

The nature of assay [2]: qHTS assay for small molecule agonists of the p53 signaling pathway - cell viability (AID 651633; calls by dose curve; note: series mostly up to about 83 µM; nearly all actives have a fitted effect of over 30% in size). In outline: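 p53RE-bla cells, seeded at 4,000 per well and rested 5 h at 37 C/5% CO2, received compounds in DMSO for 16 h at 37 C. CellTiter-Glo was then added, and luminescence was read after 30 min at room temperature to gauge cytotoxicity.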
In general terms: In qHTS, concentration-response curves come from the screen itself.

A short description of assay [3]: qHTS assay for small molecules that induce genotoxicity in human embryonic kidney cells expressing luciferase-tagged ATAD5 - cell viability (AID 651634; calls by dose curve; note: nearly all actives have a fitted effect of over 25% in size). In outline: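 After 15.5 hr incubation with compound at 37C, 5% CO2, HEK293T ATAD5-luciferase cells received CellTiter-Fluor reagent; fluorescence intensity was quantified following 30 min at 37C.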
Assay [4] can be described thus: qHTS assay for small molecule disruptors of the mitochondrial membrane potential - cell viability (AID 720634; calls by dose curve;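 note: human HepG2 liver cancer cells; series mostly up to about 83 µM; nearly all actives have a fitted effect of over 20% in size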). In outline:
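ATP-based luminescent viability readout (CellTiter-Glo, 30 min, room temperature) in HepG2 cells multiplexed with the m-MPI membrane potential dye; compound exposure lasted 1 hr at 37 C.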

Assay [5] in a line: qHTS assay for small molecule disruptors of the mitochondrial membrane potential (AID 720635). Note: potency is the fitted concentration of half-maximal effect. In outline:
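HepG2 cells (2,000/well) attached overnight at 37C, then took compound for 1 hr at 37C, 5% CO2. Mito-MPS dye was added for 30 min; fluorescence was read at 490/535 nm (monomers) and 540/590 nm (aggregates).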

The nature of assay [6]: qHTS assay to test for compound auto fluorescence at 590 nm (red) in HepG2 cells (AID 720674). In outline:
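Intrinsic compound fluorescence in the red window (Ex/Em 540/590 nm) is measured in attached HepG2 cells exposed for 1 hr, DMSO vehicle as baseline, benchmarked to Rose Bengal sodium.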

Assay [7] in a line: qHTS assay to test for compound auto fluorescence at 535 nm (green) in HepG2 cells (AID 720675).
Assay [8] in a line: qHTS assay to test for compound auto fluorescence at 460 nm (blue) in HEK293 cells (AID 720678). In outline:
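HEK293 cells (2,000 per well, medium with 10% dialyzed FBS) attached for 4-5 hr at 37C, then received compound and stood overnight at 37C, 5% CO2. Blue fluorescence was read at Ex/Em 405/460 nm and expressed relative to triamterene.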

The nature of assay [9]: qHTS assay to test for compound auto fluorescence at 590 nm (red) in HEK293 cells (AID 720679). In outline:
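HEK293 cells (2,000/well, medium with 10% dialyzed FBS) attached for 4-5 hr at 37C, received 23 nL compound and were incubated overnight at 37C, 5% CO2. Red fluorescence was then read at 540/590nm Ex/Em, referenced to Rose Bengal sodium.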

A short description of assay [10]: qHTS assay to test for compound auto fluorescence at 535 nm (green) in HEK293 cells (AID 720680).
The nature of assay [11]: qHTS assay to test for compound auto fluorescence at 460 nm (blue) in HEK293 cell free culture (AID 720681). In outline:
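Test compounds were pinned into cell-free culture medium (DMEM with 10% FBS) and fluorescence was read directly at Ex/Em 405/460 nm. Signals were expressed as fluorescence equivalents of triamterene, with DMSO vehicle as control.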

The nature of assay [12]: qHTS assay to test for compound auto fluorescence at 535 nm (green) in HEK293 cell free culture (AID 720682). In outline: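 Compounds were pin-transferred into cell-free DMEM with 10% FBS, and green fluorescence was read at excitation 485 nm and emission 535 nm. Intensities were expressed as fluorescein-equivalent values.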
Assay [13] is described as follows: qHTS assay to test for compound auto fluorescence at 590 nm (red) in HEK293 cell free culture (AID 720683). In outline: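 Tox21 10K library compounds were pinned into cell-free DMEM with 10% FBS and fluorescence was read at excitation 540 nm. Activity is expressed as Rose Bengal sodium equivalency.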
Assay [14] can be described thus: qHTS assay to test for compound auto fluorescence at 590 nm (red) in HepG2 cell free culture (AID 720684). In outline: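 Readout: intrinsic compound fluorescence at 590 nm emission after 540 nm excitation, scaled to Rose Bengal sodium. Matrix was cell-free MEM with 10% FBS; DMSO vehicle wells served as control.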
The nature of assay [15]: qHTS assay to test for compound auto fluorescence at 460 nm (blue) in HepG2 cell free culture (AID 720685). In outline: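 Cell-free plates of MEM plus 10% FBS received 23 nL compound or DMSO vehicle; blue-channel (405/460 nm) intensity scored against triamterene as reference fluorophore.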
Assay [16] in a line: qHTS assay to test for compound auto fluorescence at 535 nm (green) in HepG2 cell free culture (AID 720686).
Assay [17] is described as follows: qHTS assay to test for compound auto fluorescence at 460 nm (blue) in HepG2 cells (AID 720687). In outline: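 Cells (2,000/well in MEM with 10% FBS) attached overnight at 37 C, then were exposed to compound or DMSO for 1 hr at 37 C, 5% CO2. Fluorescence read at Ex/Em 405/460 nm, expressed as triamterene-equivalent signal.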
Assay [18] has as its target Glucocorticoid receptor (Homo sapiens) (UniProt P04150). Briefly: qHTS assay to identify small molecule agonists of the glucocorticoid receptor (GR) signaling pathway (AID 720691; active = well fitted activation curve with a large enough effect in the signal ratio in the repeat runs, not every such curve was filed as active; the % refers to the signal ratio). In outline: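 Cells: GR-bla HeLa, endogenous GR with stably integrated GRE-beta-lactamase reporter. Treatment 18 h, 37 C, compounds delivered in DMSO. Detection via LiveBLAzer B/G FRET substrate, 2 h RT, fluorescence intensity.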

The nature of assay [19]: qHTS assay for small molecule agonists of the p53 signaling pathway (AID 651631; calls by dose curve; note: nearly all actives have a fitted effect of over 15% in size). In outline: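 Readout was fluorescence from the LiveBLAzer FRET substrate, applied for 2 h at room temperature after 16 h compound exposure at 37 °C. Cells were the p53RE-bla HCT-116 line, with beta-lactamase driven by p53 response elements.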
Assay [20] concerns the target Glucocorticoid receptor (Homo sapiens) (UniProt P04150). Briefly: qHTS assay to identify small molecule antagonists of the glucocorticoid receptor (GR) signaling pathway (AID 720692; active = well fitted inhibition curve with a large enough effect in the signal ratio in the repeat runs, not every such curve was filed as active; the % refers to the signal ratio). In outline: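 Quantitative HTS in antagonist format: HeLa cells expressing endogenous GR and a stably integrated GRE-bla reporter, stimulated with 5 nM dexamethasone (final) alongside test compounds for 18 h.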

Each structure is given as a SMILES string. A number with no mark means an inactive call. Records with an inconclusive call do not appear. Activity calls are given as the source filed them. Unless noted, calls come from the whole dose curve; as a rule, active = well fitted curve in the direction sought with a large enough effect in the repeat runs; inconclusive = weak or mixed curves; inactive = no such curve, though single readings can be large; an effect the other way counts as inactive or inconclusive.

Glucocorticoid receptor (Homo sapiens), sequence (P04150 whole entry, looked up): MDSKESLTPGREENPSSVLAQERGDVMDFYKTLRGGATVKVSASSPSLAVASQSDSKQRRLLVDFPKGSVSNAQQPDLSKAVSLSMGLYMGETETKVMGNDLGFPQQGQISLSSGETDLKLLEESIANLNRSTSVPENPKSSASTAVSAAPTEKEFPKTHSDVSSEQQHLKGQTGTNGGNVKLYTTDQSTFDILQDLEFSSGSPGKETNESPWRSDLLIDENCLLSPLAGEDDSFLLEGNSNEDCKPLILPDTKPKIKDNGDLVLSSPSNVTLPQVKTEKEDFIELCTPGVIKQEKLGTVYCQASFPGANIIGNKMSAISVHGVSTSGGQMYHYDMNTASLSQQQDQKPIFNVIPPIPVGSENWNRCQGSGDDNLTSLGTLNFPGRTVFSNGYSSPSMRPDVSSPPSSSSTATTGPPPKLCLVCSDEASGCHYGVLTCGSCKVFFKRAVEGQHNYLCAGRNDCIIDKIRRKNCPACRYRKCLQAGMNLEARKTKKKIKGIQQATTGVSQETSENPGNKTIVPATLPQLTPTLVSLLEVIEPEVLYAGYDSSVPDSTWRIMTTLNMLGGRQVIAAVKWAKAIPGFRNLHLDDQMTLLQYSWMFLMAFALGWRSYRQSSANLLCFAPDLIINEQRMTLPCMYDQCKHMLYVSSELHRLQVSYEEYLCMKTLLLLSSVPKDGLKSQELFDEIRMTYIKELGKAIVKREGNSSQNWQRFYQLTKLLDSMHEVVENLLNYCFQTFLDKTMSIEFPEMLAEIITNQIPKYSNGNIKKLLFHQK

`O=C(NN1CCCC1)NS(=O)(=O)c1ccc(Cl)cc1`: the Potency result in assay [1], in assay [2], in assay [3], in [4], in [5] and in [8] was “inactive” throughout. Moreover, the Potency result in [11], in assay [15], in [17] and in assay [18] was “inactive” each time. The outcome in assay [6], in [7], in assay [9], in assay [10], in [12] and in assay [13] was inactive. Besides, the result in [14] and in [16] was inactive.
Take `CC(C)c1ccc2c(C(C)C)cc(C(C)C)c(S(=O)(=O)O)c2c1`: the Potency entry in [1], in [2], in assay [3], in assay [4], in assay [5] and in assay [8] was “inactive” each time. Also, the Potency result in [11], in assay [15], in assay [17] and in assay [18] was “inactive” throughout. Further, the call in assay [6], in [7], in assay [9], in assay [10], in assay [12] and in assay [13] was inactive. Further, the outcome in [14] and in [16] was inactive.
Turning to `O=C(Cl)c1c(Cl)cccc1Cl`, the Potency result in assay [1], in assay [2], in assay [3], in assay [4], in assay [5] and in [8] was “inactive” in each case. Besides, the Potency result in assay [11], in assay [15], in assay [17] and in [18] was “inactive” throughout. Besides, the result in assay [6], in [7], in assay [9], in assay [12], in [13] and in assay [14] was inactive. Further, the outcome in assay [16] was inactive.
As for `CCCCCCCCCCCCCCC1CO1` (stereo not given), the Potency result in assay [19], in assay [1], in [2], in assay [3], in assay [15] and in assay [17] was “inactive” each time. The Potency result in assay [18] and in assay [20] was “inactive” each time. In addition, the molecule was called inactive in assay [6], in [7], in [9], in [10], in [12] and in [13]. Besides, the outcome in assay [14] and in [16] was inactive.
As for `CC(C)(C)c1ccc(OCC2CO2)cc1` (stereo not given), the Potency result in assay [1], in assay [2], in assay [3], in assay [4], in assay [5] and in assay [8] was “inactive” throughout. Further, the Potency result in [11], in [15] and in assay [18] was “inactive” each time. The molecule was called inactive in [6], in assay [7], in assay [9], in [10], in assay [13] and in assay [14]. The outcome in assay [16] was inactive.
`Oc1ccc2c(c1)OCO2`: the Potency entry in assay [19], in assay [1], in assay [2], in [4], in assay [5] and in assay [11] was “inactive” throughout. Also, the Potency result in [15], in [17] and in assay [18] was “inactive” each time. Also, the molecule was called inactive in assay [6], in assay [7], in assay [9], in assay [10], in assay [12] and in assay [13]. Also, the result in assay [14] and in [16] was inactive.
As to `CCCCCCCC/C=C\CCCCCCCC(N)=O`, the Potency result in [1], in [2], in [3], in assay [4], in [8] and in assay [11] was “inactive” in each case. The Potency result in [15], in [17], in [18] and in [20] was “inactive” in each case. Moreover, the Potency in assay [5] is 48.5 µM (active). Besides, the molecule was called inactive in assay [6], in assay [7], in assay [9], in [10], in assay [13] and in assay [14]. Further, the molecule was classed as inactive in [16].
